Measured values from PubChem BioAssay.
Inconclusive results are not listed. Active and inactive are the calls of the source. Unless noted, how the calls were made is not given here.

Legend:
[1] = rapamycin-like changes in RPL19A-GFP expression – cell-based, S. cerevisiae, multiplex flow cytometry, primary screen (AID 1862; in the data active means percent of DMSO control GFP below about 86%;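 further: lower values mimic rapamycin by blocking the RPL19A rise seen in DMSO cells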); conditions: S. cerevisiae RPL19A-GFP strain, flow cytometry fluorescence, 3 h; at 10 µM; stronger effect = lower value
[2] = TOR pathway GLN3 branch reporter MEP2-GFP changes – S. cerevisiae, multiplex flow cytometry, primary screen (AID 1867;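 active means GFP response, as percent of the DMSO control, above the screen-wide mean plus 3 SD, about 139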;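 further: median GFP channel fluorescence of barcode-gated MEP2-GFP cells measured by flow cytometry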); conditions: S. cerevisiae MEP2-GFP strain, 3 h, at 10 µM, stronger effect = higher value
[3] = TOR pathway RTG branch CIT2 reporter changes – S. cerevisiae, GFP fusion, multiplex flow cytometry, primary screen (AID 1870;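 active means percent response above a set limit, the screen-wide mean plus 3 SD, cut at about 130% in these data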;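 further: barcoded CIT2-GFP strain pooled with four other GFP strains with rapamycin as positive control; median GFP fluorescence per well over plate mean of DMSO wells so 100% = DMSO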); conditions: S. cerevisiae CIT2-GFP expression, 3 h, at 10 µM, stronger effect = higher value
[4] = TOR pathway LAP4-GFP level changes – S. cerevisiae, multiplex flow cytometry, primary screen (AID 1873;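 active means GFP signal, as percent of the solvent control, above the screen mean plus 3 SD, about 149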); conditions: S. cerevisiae LAP4-GFP expression, 3 h, at 10 µM, stronger effect = higher value
[5] = reduced mouse 2C T cell binding to pMHC/ICAM-1 vesicles – MLPCN validation set, flow cytometry, LFA-1/ICAM-1 modulator project, pilot screen (AID 2523;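 active means response below a set limit, under 55% cells CD8-positive and vesicle-bound, and CD8 cells' 90th-percentile brightness under 279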;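 on vesicle binding response: mean PE anti-B7-1 fluorescence of CD8+ cells relative to row control; 100% = QL9-loaded vesicles with DMSO vehicle in the same plate row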); conditions: 2C mouse CD8+ T cells, at 7 µM, stronger effect = lower value; double positive events: measured here: CD8+/vesicle+ event percentage
[6] = molecular target: Integrin beta-1 (Homo sapiens) + Integrin alpha-4 (Homo sapiens) (UniProt P13612+P05556); assay: alpha4beta1 integrin LIBS antibody binding reduction – U937 cells, HUTS-21 mAb, flow cytometry, validation set, VLA-4 allosteric modulator project, pilot screen (AID 2674;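 active means inhibition above 50%, about 3 SD of the validation set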;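 further: antibody binding induced by the VLA-4 ligand LDV present at three times its Kd; 0% = LDV ligand with antibody and no compound and 100% = antibody without LDV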); conditions: HUTS-21 LIBS mAb binding, at 6.7 µM, stronger effect = higher value
Chain of Integrin beta-1 (Homo sapiens) + Integrin alpha-4 (Homo sapiens) (P05556 whole entry, looked up): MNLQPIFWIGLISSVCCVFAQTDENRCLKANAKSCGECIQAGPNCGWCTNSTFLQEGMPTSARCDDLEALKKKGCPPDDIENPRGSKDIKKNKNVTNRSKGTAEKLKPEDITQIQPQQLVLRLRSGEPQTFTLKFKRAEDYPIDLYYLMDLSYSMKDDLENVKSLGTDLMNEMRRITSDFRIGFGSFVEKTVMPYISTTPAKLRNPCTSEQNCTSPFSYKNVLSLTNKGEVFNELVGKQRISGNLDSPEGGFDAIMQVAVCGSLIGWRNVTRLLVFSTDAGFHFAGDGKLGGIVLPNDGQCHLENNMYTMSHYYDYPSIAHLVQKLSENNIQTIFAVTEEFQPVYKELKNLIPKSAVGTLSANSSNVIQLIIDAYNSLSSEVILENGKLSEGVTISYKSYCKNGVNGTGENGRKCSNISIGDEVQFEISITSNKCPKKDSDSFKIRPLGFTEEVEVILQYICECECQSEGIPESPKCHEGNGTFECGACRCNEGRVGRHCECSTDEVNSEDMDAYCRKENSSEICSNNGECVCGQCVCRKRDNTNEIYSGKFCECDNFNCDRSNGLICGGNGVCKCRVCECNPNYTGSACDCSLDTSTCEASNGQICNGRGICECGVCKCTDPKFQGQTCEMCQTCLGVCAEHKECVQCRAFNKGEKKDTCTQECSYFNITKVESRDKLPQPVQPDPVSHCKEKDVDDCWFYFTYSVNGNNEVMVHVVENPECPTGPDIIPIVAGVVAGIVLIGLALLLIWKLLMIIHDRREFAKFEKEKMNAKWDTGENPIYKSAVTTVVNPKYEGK
Chain of Integrin beta-1 (Homo sapiens) + Integrin alpha-4 (Homo sapiens) (P13612 whole entry, looked up): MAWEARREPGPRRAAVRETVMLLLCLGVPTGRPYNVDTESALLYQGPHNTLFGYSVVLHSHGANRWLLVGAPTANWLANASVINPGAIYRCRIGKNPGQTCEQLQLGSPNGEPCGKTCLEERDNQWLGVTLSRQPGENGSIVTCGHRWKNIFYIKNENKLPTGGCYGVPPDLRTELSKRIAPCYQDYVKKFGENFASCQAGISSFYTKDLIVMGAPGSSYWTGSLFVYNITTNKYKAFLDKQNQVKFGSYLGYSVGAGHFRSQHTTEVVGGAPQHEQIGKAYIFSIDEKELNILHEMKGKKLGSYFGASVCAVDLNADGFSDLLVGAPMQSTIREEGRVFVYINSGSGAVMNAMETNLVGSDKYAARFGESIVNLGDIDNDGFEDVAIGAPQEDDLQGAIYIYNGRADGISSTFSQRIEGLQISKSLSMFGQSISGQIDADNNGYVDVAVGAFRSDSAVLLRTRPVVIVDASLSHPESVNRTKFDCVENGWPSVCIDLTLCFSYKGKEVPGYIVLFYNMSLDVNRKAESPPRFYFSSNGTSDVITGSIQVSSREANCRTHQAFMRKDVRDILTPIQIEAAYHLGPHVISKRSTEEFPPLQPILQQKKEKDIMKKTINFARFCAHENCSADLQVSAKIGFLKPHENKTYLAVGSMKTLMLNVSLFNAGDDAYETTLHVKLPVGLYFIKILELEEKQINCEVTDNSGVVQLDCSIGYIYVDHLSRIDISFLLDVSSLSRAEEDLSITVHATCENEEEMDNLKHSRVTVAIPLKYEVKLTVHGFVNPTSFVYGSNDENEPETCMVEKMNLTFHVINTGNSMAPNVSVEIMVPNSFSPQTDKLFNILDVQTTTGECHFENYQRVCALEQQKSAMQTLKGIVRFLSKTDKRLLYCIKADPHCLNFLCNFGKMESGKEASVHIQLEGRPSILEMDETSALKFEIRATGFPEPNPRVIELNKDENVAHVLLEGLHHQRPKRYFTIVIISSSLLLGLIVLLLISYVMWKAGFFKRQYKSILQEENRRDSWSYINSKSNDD

[7] = calorie-restriction mimetic ROS inhibitors, yeast – validation compound set, pilot screen (AID 2706;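 active means superoxide response below 65% of plate, a cut near 3 SD across the whole screen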;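 further: yeast exposed to compound for one week at 30 degrees C before staining; 100% = mean of all compound wells on the same plate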); conditions: S. cerevisiae aging, superoxide DHE fluorescence; at 10 µM; stronger effect = lower value
[8] = molecular target: Beta-adrenergic receptor kinase 1 (Homo sapiens) (UniProt P25098); assay: GRK2 binders displacing RNA aptamer, biochemical, validation, human GRK2, bead flow cytometry (AID 488806;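 active means aptamer binding inhibition above 30%, about 3 SD of noise from non-fluorescent compounds; inactive means inhibition at or below 30%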); conditions: bead-bound GRK2, FAM-aptamer displacement, at 10 µM, stronger effect = higher value
Chain of Beta-adrenergic receptor kinase 1 (Homo sapiens) (P25098 whole entry, looked up): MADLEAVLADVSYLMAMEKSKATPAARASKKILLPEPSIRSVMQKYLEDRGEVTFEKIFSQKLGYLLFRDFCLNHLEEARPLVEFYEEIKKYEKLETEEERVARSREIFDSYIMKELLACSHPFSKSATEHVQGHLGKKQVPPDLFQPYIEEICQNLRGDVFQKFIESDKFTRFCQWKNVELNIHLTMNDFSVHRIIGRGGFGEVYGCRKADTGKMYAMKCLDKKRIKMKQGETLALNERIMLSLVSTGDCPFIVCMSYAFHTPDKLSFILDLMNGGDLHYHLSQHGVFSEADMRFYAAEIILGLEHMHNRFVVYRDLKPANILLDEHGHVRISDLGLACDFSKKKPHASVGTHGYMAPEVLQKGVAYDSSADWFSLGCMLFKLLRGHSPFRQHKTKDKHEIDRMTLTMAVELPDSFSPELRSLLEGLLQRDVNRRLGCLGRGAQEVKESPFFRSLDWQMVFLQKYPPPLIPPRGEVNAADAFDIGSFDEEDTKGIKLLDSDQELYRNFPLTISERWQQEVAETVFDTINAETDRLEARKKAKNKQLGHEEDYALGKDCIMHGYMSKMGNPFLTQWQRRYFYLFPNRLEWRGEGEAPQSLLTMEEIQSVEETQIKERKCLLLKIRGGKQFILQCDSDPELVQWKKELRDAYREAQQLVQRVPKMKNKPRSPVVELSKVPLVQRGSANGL

[9] = molecular target: AP-2 complex subunit beta (Homo sapiens) (UniProt P63010); assay: beta-arrestin/AP2 interaction blockers – biochemical, validation set, GST-AP2 beads, flow cytometry, pilot screen (AID 504541;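 active means inhibition above 54%, about 3 SD of non-fluorescent compounds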;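 further: AP2 carries R879A mutation and is captured from E. coli lysate; bead-bound FITC arrestin peptide fluorescence measuring arrestin peptide binding to AP2; 0% = DMSO wells and 100% = excess unlabeled arrestin peptide control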); conditions: FITC arrestin peptide, at 10 µM, stronger effect = higher value
Chain of AP-2 complex subunit beta (Homo sapiens) (P63010 whole entry, looked up, one chain of several): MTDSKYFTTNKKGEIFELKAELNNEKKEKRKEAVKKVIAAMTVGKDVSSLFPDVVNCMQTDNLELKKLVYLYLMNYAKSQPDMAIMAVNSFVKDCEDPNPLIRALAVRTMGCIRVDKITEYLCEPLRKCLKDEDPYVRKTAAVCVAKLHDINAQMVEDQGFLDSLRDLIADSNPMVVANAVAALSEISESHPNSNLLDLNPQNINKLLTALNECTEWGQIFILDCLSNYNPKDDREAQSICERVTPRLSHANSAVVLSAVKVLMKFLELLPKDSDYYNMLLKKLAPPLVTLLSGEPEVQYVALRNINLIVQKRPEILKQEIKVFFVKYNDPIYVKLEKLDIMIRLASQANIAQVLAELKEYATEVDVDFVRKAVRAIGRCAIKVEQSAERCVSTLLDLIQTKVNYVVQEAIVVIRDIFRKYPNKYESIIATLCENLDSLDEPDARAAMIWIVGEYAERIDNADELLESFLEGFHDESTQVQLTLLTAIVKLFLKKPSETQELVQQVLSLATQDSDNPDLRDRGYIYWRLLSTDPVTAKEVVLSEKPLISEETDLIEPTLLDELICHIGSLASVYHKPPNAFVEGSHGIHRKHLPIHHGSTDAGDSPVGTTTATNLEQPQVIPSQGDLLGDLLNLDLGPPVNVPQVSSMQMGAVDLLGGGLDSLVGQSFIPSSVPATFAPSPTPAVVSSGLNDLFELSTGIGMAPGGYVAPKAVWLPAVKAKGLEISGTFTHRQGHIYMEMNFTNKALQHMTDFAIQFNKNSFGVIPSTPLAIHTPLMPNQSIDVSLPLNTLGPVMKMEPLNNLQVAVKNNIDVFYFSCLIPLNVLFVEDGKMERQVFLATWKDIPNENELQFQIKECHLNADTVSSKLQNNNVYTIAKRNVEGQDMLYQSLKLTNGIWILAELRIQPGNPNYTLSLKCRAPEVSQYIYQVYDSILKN

[10] = cytosolic pH regulators acting via V-ATPase – S. cerevisiae, pHLuorin, HTS validation (AID 504600; in the data active means response above about 15%;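 further: plate controls were DMSO for no effect and reference compound for full effect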); conditions: V-ATPase proton transport, at 10 µM, stronger effect = higher value
[11] = test system: anti-desmoglein-3 scFv antibody binding to human DSG3; assay: blockers of pathogenic pemphigus antibody–desmoglein-3 binding – biochemical, validation compound set, bead-based, flow cytometry, pilot screen (AID 588368;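 active means binding below the plate cutoff, the plate median minus 3 SD, with a reading above zero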;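 further: signal is the median channel fluorescence of bead-bound GFP antibody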); conditions: Protein G beads, DSG3-Fc, scFv-GFP binding, at 10 µM, stronger effect = lower value
[12] = test system: Botulinum neurotoxin type F light chain protease (Clostridium botulinum); assay: Clostridium botulinum type F light chain protease inhibitors, microsphere substrate cleavage, validation (AID 588459); conditions: multiplex microsphere protease substrate cleavage assay, flow cytometry; at 10 µM; stronger effect = higher value
[13] = molecular target: Botulinum neurotoxin type A (Clostridium botulinum) (UniProt P0DPI0); assay: BoNT/A light chain protease inhibitors, biochemical, multiplex microsphere flow cytometry, validation set (AID 588460); conditions: at 10 µM, stronger effect = higher value
Chain of Botulinum neurotoxin type A (Clostridium botulinum) (P0DPI0 whole entry, looked up): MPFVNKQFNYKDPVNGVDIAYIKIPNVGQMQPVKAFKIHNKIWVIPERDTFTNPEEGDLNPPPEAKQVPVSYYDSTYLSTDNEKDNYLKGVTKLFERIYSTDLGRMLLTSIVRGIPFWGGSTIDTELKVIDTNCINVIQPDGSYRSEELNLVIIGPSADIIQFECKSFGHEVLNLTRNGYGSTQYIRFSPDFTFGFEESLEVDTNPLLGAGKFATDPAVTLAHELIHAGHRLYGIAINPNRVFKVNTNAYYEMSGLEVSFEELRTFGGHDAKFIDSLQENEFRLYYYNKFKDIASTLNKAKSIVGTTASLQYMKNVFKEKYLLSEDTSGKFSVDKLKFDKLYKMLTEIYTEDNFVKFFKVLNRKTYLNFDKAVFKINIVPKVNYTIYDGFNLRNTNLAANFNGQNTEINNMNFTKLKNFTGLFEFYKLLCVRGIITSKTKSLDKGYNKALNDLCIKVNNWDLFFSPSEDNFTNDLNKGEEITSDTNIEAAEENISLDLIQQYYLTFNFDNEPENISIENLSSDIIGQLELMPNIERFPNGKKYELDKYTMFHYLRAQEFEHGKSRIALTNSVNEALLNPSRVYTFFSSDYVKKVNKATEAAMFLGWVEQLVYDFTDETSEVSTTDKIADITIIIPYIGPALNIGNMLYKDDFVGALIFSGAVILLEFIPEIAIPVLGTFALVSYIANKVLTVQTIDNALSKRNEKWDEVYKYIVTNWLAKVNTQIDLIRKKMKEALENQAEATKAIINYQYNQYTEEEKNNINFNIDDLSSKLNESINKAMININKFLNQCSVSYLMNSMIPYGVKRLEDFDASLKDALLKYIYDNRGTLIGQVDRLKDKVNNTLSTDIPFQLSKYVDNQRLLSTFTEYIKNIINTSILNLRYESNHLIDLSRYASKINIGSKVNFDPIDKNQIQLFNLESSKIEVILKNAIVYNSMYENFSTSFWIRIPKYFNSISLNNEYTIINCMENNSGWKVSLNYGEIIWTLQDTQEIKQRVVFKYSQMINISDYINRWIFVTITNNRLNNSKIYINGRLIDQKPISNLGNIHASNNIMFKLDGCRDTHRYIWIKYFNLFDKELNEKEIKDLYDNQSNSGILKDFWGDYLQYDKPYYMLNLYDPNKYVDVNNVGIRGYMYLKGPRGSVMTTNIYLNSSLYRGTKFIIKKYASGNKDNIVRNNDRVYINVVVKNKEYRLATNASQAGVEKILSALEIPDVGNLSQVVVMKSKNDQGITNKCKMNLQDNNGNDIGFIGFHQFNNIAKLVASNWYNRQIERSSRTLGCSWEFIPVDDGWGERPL

[14] = molecular target: Lethal factor (Bacillus anthracis) (UniProt P15917); assay: Bacillus anthracis lethal factor inhibition, microsphere flow cytometry protease assay, validation at 10 µM (AID 588461); conditions: multiplex microsphere protease cleavage assay, stronger effect = higher value
[15] = Nile Red efflux blockade in pump-expressing yeast – validation compound set, multiplex, phenotypic, pilot screen (AID 588506;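 active means efflux inhibition above 0.42, the validation set average plus 4 SD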;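 further: Nile Red retained in cells so higher fluorescence means more efflux inhibition; 0 = negative control wells and 1 = enniatin B 25 µM full block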); conditions: S. cerevisiae pump-expressing triplex, Nile Red efflux flow cytometry; at 10 µM; stronger effect = higher value
[16] = molecular target: ATP-binding cassette sub-family B member 6 (Homo sapiens) (UniProt Q9NP58); assay: blockers of ABCB6-driven porphyrin uptake – K562-ABCB6 cells, flow cytometry, validation set, pilot screen (AID 588550;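 active means inhibition above the screen-wide mean plus 3 SD, about 51%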;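 further: 0% = DMSO wells and 100% = benzethonium chloride 70 µM positive control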); conditions: K562-ABCB6 porphyrin accumulation, 1 h, at 10 µM, stronger effect = higher value
[17] = AML differentiation inducers, ER-HoxA9 marrow cells – cell-based, GFP/MAC1 double positive, flow cytometry, validation set, primary screen (AID 588685;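 active means differentiation response of at least 50%, scaled between solvent and reference control, from cells with both markers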;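 further: compound exposure lasts four days before antibody staining and flow analysis; 0% = DMSO wells and 100% = 5 µM fulvestrant positive control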); conditions: stronger effect = higher value

Compound | percent of DMSO control GFP [1] | GFP response vs DMSO [2] | percent response of DMSO control [3] | GFP response vs DMSO [4] | double positive events [5] [%] | vesicle binding response [5] | inhibition [6] | superoxide response (% of plate) [7] | aptamer binding inhibition [8] | inhibition [9] | response [10] | binding (% of control) [11] | inhibition [12] | inhibition [13] | inhibition [14] | efflux inhibition (fraction of control) [15] | inhibition [16] | differentiation response [17]
c1ccc(Cn2ccnc2)cc1 | 97.4% (inactive) | 97.9% (inactive) | 90% (inactive) | 99.4% (inactive) | 63.8 | 185% (inactive) | 14.7% (inactive) | 92.9% (inactive) | 12% (inactive) | 0.17% (inactive) | 4.53% (inactive) | 97.7% (inactive) | 5.2% (inactive) | 0.1% (inactive) | -0.1% (inactive) | 0.03 (inactive) | 9% (inactive) | -16.4% (inactive)
COc1ccc(Cc2nccc3cc(OC)c(OC)cc23)cc1OC | 101% (inactive) | 96.7% (inactive) | 94.9% (inactive) | 98.7% (inactive) | 59.9 | 146% (inactive) | – | 96% (inactive) | 4% (inactive) | -1.6% (inactive) | -0.83% (inactive) | 108% (inactive) | 1.7% (inactive) | 0.2% (inactive) | 3.7% (inactive) | 0.49 (active) | 4% (inactive) | 6.49% (inactive)
Cc1cc(Cl)ccc1OC(C)C(=O)O (configuration not stated) | 97.9% (inactive) | 108% (inactive) | 111% (inactive) | 74.8% (inactive) | 58.2 | 208% (inactive) | -6.15% (inactive) | 135% (inactive) | -5% (inactive) | 0.4% (inactive) | 3.15% (inactive) | 105% (inactive) | 3.9% (inactive) | 0.5% (inactive) | – | 0.37 (inactive) | 9% (inactive) | 7.37% (inactive)
CC(C)[C@H]1C(=O)N2CCC[C@H]2[C@]2(O)O[C@](NC(=O)[C@@H]3C=C4c5cccc6[nH]cc(c56)C[C@H]4N(C)C3)(C(C)C)C(=O)N12 | 99% (inactive) | 108% (inactive) | 102% (inactive) | 123% (inactive) | 59.8 | 192% (inactive) | – | 38.3% (active) | 8% (inactive) | 3.83% (inactive) | -7.73% (inactive) | 105% (inactive) | -15.7% (inactive) | -5% (inactive) | -64.2% (inactive) | 0.25 (inactive) | -96% (inactive) | -2.03% (inactive)
CN[C@H]1C[C@H]2O[C@@](C)([C@H]1OC)n1c3ccccc3c3c4c(c5c6ccccc6n2c5c31)C(=O)NC4 | 104% (inactive) | 105% (inactive) | 107% (inactive) | 84.1% (inactive) | 64 | 105% (inactive) | -86.6% (inactive) | – | – | 0.54% (inactive) | 1.34% (inactive) | – | – | – | 6.2% (inactive) | 0.14 (inactive) | -76% (inactive) | 12% (inactive)
